Test results reported in PubChem BioAssay (Tox21).
A number with no mark means an inactive call. Inconclusive results are not listed. Where a call stands in place of a potency, no number is given. Activity calls are given as the source filed them. Unless noted, the call rests on the fitted dose curve; in most records, active means well fitted curve in the direction sought with a large enough effect in the repeat runs; inconclusive means weak or mixed curves; inactive means no such curve, though single readings can be large; an effect the other way counts as inactive or inconclusive.

Key:
[1] = qHTS assay to identify small molecule agonists of the estrogen receptor alpha (ER-alpha) signaling pathway in the presence of an antagonist - cell viability counter screen (AID 1259386); further: nearly all actives have a fitted effect of over 30% in size; further: potency means the concentration at half of the fitted maximal effect
Summary of the method: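 Compounds tested at 15 concentrations for 22 h at 37C alongside 10.0nM (final) ICI-182,780 antagonist, in VM7Luc4E2 cells grown in phenol red-free, charcoal-stripped medium. Viability read by CellTiter-Fluor fluorescence after 1 h reagent incubation.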

[2] = biological target: Progesterone receptor (Homo sapiens) (UniProt P06401); experiment: qHTS assay to identify small molecule agonists of the progesterone receptor (PR) signaling pathway (AID 1346784; calls by dose curve; further: nearly all actives have a fitted effect of over 30% in size)
Summary of the method: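 HEK 293T PR-UAS-bla reporter cells, 2% charcoal-stripped FBS; 6 hr settle at 37C/5% CO2, compound (DMSO) 16 hr, LiveBLAzer B/G FRET substrate 2 hr RT, fluorescence intensity read.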

[3] = biological target: Progesterone receptor (Homo sapiens) (UniProt P06401); experiment: qHTS assay to identify small molecule antagonists of the progesterone receptor (PR) signaling pathway (AID 1346795; active means well fitted inhibition curve with a large enough effect in the signal ratio in the repeat runs, not every such curve was filed as active; the % refers to the signal ratio; further: potency means the concentration at half of the fitted maximal effect)
Summary of the method: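 Beta-lactamase reporter, HEK293T PR-UAS-bla line; 2% charcoal-stripped FBS; 6 hr pre-incubation, 37C/5% CO2. Compound + R5020 1 nM final, 16 hr. LiveBLAzer B/G FRET substrate, 2 hr RT; fluorescence intensity read.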

[4] = qHTS assay to identify small molecule antagonists of the progesterone receptor (PR) signaling pathway - cell viability counter screen (AID 1346798); further: series mostly up to about 92 µM; nearly all actives have a fitted effect of over 50% in size
Summary of the method: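 Luminescence readout (CellTiter-Glo, 30 min, RT) of viability in PR-UAS-bla HEK293T cells exposed to compound and R5020 agonist for 16 hr at 37C, 5% CO2; run in the same wells as the beta-lactamase reporter read.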

[5] = qHTS assay to identify small molecule agonists of the progesterone receptor (PR) signaling pathway - cell viability counter screen (AID 1346799; calls by dose curve; further: nearly all actives have a fitted effect of over 45% in size)
Summary of the method: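 HEK293T PR-UAS-bla, 3,000 cells/well, 2% charcoal-stripped FBS; 6 h settle, compound 16 h at 37C/5% CO2; LiveBLAzer 2 h RT, then CellTiter-Glo 30 min RT, luminescence read.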

[6] = qHTS assay to identify small molecule antagonists of the TGF-beta/Smad signaling pathway - cell viability counter screen (AID 1346824); further: nearly all actives have a fitted effect of over 50% in size
Summary of the method: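 SBE-bla HEK 293T cells, incubated overnight, then compound plus 0.25 ng/mL TGF-beta1 (stock added) for 5 hr at 37 C. Viability was read in the same wells by CellTiter-Glo luminescence after 30 min at room temperature.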

[7] = qHTS assay to identify small molecule agonists of the TGF-beta/Smad signaling pathway - cell viability counter screen (AID 1346829); further: top concentration of the series differs between compounds; nearly all actives have a fitted effect of over 45% in size
Summary of the method: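 Tox21 qHTS format: SBE-bla HEK 293T cells treated with DMSO-dissolved compounds for 5 hr; CellTiter-Glo luminescence after 30 min at room temperature.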

[8] = qHTS assay to identify small molecule agonists of the TGF-beta/Smad signaling pathway (AID 1346859; active means well fitted activation curve with a large enough effect in the signal ratio in the repeat runs, not every such curve was filed as active; the % refers to the signal ratio; further: series mostly up to about 77 µM)
Summary of the method: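 Read-out: fluorescence at 460 and 530 nm (405 nm excitation) after a 2 hr room-temperature incubation with beta-lactamase FRET substrate. SBE-bla HEK 293T cells had been treated with test compounds for 5 hr at 37 C.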

[9] = Human pregnane X receptor (PXR) small molecule agonists, qHTS cell viability counter screen (AID 1346977); further: nearly all actives have a fitted effect of over 50% in size
Summary of the method: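 Fluorescence read-out (CellTiter-Fluor) of viability in PXR-Luc HepG2 cells, multiplexed with the luciferase agonist read. Compounds in DMSO added after 5hr plating; 24hr total exposure at 37C, 5% CO2.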

[10] = Caspase-3/7 induction in HepG2 cells by small molecules, qHTS assay (AID 1346978); further: nearly all actives have a fitted effect of over 15% in size
Summary of the method: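 Wild-type HepG2 cells, 2,000/well, settled 5 hr at 37 C and 5% CO2, then compound-treated for 17 hr; caspase-3/7 activity read by luminescent Caspase-Glo 3/7 after 30 min at room temperature.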

[11] = Caspase-3/7 induction in CHO-K1 cells by small molecules, qHTS cell viability counter screen (AID 1346979); further: nearly all actives have a fitted effect of over 35% in size; further: potency means the concentration at half of the fitted maximal effect
Summary of the method: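 CHO-K1 wt, 1,500 cells/well; 5hr pre-incubation 37C/5% CO2; compound pin transfer (DMSO); 16hr exposure; CellTiter-Fluor added, 1hr, fluorescence read.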

[12] = Caspase-3/7 induction in CHO-K1 cells by small molecules, qHTS assay (AID 1346980); further: nearly all actives have a fitted effect of over 15% in size
Summary of the method: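 Wild-type CHO-K1 cells exposed to compounds for 17hr at 37 C, 5% CO2. Caspase-3/7 activity then measured by Caspase-Glo 3/7 luminescence after 30min at room temperature.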

[13] = Caspase-3/7 induction in HepG2 cells by small molecules, qHTS cell viability counter screen (AID 1346981); further: series mostly up to about 92 µM; nearly all actives have a fitted effect of over 30% in size
Summary of the method: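 CellTiter-Fluor fluorescence measured viability in the same wells used for Caspase-Glo 3/7. HepG2 (wild type) at 2,000 cells/well were pre-incubated 5 hr, dosed, and given reagent at 16 hr, with 1 hr further at 37C.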

[14] = biological target: Acetylcholinesterase (Homo sapiens) (UniProt P22303); experiment: Acetylcholinesterase (AChE) small molecule antagonists: colormetric cell-based qHTS assay (AID 1347395; calls by dose curve; further: nearly all actives have a fitted effect of over 30% in size; further: potency means the concentration at half of the fitted maximal effect)
Summary of the method: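 SH-SY5Y cells; cpd 30 min 37 C; + DTNB/acetylthiocholine, 90 min 37 C; colorimetric thiocholine read; qHTS.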

[15] = biological target: Thyrotropin-releasing hormone receptor (Homo sapiens) (UniProt P34981); experiment: qHTS assay to identify small molecule agonists of the thyrotropin-releasing hormone receptor (TRHR) signaling pathway (AID 1346891; calls by dose curve;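 further: HEK293 cells expressing TRHR with calcium dye readout; series mostly up to about 58 µM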)
Summary of the method: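 HEK293/TRHR cells, 1500 per well, 18 h 37 °C; Ca dye 2 h 37 °C; pin-tool compound addition (agonist mode); kinetic fluorescence 3 min, 1 s reads; 15 concentrations, triplicate.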

[16] = biological target: Nuclear receptor subfamily 1 group I member 2 (Homo sapiens) (UniProt O75469); experiment: Human pregnane X receptor (PXR) small molecule agonists, qHTS assay (AID 1346982); further: nearly all actives have a fitted effect of over 35% in size; further: potency means the concentration at half of the fitted maximal effect
Summary of the method: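 Agonist mode: luminescence from ONE-Glo after 24 h compound exposure at 37C in HepG2 cells carrying hPXR-responsive CYP3A4 luciferase, plated in charcoal-stripped serum medium 5 h beforehand.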

[17] = biological target: Thyrotropin-releasing hormone receptor (Homo sapiens) (UniProt P34981); experiment: qHTS assay to identify small molecule antagonists of the thyrotropin-releasing hormone receptor (TRHR) signaling pathway (AID 1346877; active means well fitted inhibition curve with a large enough effect in the repeat runs, not every such curve was filed as active; further: series mostly up to about 51 µM)
Summary of the method: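 Antagonist mode: after a 5 min room-temperature compound exposure, cells were stimulated with 1 nM (final) TRH. Dye-loaded TRHR-HEK293 cells were used, and calcium-dependent fluorescence was followed for 3 min, with 15-point titrations run in triplicate.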

Chain of Progesterone receptor (Homo sapiens) (P06401 whole entry, looked up): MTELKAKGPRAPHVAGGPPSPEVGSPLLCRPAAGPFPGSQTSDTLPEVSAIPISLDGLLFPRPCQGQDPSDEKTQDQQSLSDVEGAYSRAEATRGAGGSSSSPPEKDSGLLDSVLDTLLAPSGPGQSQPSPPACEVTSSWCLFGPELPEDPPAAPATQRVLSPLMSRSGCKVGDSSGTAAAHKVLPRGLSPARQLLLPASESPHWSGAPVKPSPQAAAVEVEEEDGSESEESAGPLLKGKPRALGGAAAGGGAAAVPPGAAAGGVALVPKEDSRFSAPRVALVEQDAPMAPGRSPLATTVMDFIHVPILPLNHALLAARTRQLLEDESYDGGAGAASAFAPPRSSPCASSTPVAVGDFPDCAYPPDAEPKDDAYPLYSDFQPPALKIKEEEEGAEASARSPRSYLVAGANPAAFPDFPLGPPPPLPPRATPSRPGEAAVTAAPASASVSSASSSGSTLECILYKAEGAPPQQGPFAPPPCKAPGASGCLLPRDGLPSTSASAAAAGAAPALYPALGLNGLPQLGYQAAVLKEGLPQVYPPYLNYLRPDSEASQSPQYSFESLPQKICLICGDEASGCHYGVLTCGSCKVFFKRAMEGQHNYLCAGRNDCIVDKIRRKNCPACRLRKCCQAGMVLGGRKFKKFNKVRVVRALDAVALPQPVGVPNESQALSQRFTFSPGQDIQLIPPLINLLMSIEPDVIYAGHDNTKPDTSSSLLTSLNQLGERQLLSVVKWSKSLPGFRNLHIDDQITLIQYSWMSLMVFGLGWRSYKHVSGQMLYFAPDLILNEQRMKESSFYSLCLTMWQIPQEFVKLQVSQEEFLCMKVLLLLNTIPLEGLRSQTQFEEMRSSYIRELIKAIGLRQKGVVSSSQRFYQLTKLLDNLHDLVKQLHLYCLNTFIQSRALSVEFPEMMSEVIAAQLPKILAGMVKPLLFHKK
Chain of Nuclear receptor subfamily 1 group I member 2 (Homo sapiens) (O75469 whole entry, looked up): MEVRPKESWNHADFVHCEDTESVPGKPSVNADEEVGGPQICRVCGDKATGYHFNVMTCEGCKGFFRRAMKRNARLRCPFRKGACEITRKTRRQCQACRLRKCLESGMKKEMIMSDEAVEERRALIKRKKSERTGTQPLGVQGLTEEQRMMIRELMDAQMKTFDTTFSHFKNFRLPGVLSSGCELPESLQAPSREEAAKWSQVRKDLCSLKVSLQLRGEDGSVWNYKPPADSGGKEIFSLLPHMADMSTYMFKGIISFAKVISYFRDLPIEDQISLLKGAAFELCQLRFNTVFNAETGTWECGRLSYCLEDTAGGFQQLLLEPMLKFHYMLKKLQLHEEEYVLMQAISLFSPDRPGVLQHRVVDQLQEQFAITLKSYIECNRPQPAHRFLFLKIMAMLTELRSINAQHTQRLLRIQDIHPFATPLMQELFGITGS
Chain of Acetylcholinesterase (Homo sapiens) (P22303 whole entry, looked up): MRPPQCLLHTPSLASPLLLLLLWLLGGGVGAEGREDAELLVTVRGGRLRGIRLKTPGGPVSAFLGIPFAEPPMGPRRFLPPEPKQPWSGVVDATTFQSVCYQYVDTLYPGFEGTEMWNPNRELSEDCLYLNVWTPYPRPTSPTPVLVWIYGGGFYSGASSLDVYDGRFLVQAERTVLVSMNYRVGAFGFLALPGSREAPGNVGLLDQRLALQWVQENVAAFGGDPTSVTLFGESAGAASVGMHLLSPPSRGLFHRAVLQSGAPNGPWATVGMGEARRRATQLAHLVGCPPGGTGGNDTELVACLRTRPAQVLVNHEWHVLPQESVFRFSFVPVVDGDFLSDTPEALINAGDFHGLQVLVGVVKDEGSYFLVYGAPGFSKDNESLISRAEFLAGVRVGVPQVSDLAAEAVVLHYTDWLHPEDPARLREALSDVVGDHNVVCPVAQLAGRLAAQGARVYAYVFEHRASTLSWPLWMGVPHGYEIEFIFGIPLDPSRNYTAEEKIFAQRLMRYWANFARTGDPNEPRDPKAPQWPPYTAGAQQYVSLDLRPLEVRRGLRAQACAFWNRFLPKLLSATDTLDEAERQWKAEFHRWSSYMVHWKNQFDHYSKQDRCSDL
Chain of Thyrotropin-releasing hormone receptor (Homo sapiens) (P34981 whole entry, looked up): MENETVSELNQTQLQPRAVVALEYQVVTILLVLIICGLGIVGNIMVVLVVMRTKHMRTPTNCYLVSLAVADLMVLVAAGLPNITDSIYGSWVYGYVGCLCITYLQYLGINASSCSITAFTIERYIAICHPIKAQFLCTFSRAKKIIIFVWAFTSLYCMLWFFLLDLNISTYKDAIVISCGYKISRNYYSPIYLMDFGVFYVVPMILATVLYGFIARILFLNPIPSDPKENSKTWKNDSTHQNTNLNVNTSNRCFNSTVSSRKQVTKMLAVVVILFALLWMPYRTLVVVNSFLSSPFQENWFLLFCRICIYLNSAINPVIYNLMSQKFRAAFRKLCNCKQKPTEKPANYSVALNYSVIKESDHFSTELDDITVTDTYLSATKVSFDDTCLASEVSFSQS

Compound	Potency [1]	Potency [2]	Potency [3]	Potency [4]	Potency [5]	Potency [6]	outcome [7]	outcome [8]	Potency [9]	Potency [10]	Potency [11]	Potency [12]	Potency [13]	Potency [14]	outcome [15]	Potency [16]	outcome [17]
CCOP(=O)(OCC)OP(=O)(OCC)OCC	inactive	inactive	inactive	inactive	inactive	inactive	inactive	inactive	inactive	inactive	inactive	inactive	inactive	inactive			
OCCBr	inactive	inactive	inactive	inactive	inactive	inactive	inactive	inactive		inactive	inactive	inactive	inactive	inactive	inactive	inactive	
CCOC(=O)CP(=O)(OCC)OCC	inactive	inactive	inactive	inactive	inactive	inactive	inactive	inactive	inactive	inactive	inactive	inactive	inactive	inactive	inactive	inactive	inactive
O=C(Nc1ccccc1)c1ccccc1I	inactive	inactive	54.5 µM (active)	inactive	inactive	inactive	inactive	inactive		inactive		inactive	inactive	inactive		68.6 µM (active)	inactive
CNC(=O)O/N=C(\C)SC	inactive	inactive	inactive	inactive	inactive	inactive	inactive	inactive	inactive	inactive	inactive	inactive	inactive	1.59 µM (active)	inactive	inactive	inactive
COc1ccc(C(=O)N2CCCC2=O)cc1	inactive	inactive	inactive	inactive	inactive	inactive	inactive	inactive		inactive	inactive	inactive	inactive		inactive		inactive
CCOc1nc(C(Cl)(Cl)Cl)ns1	inactive	inactive	inactive	inactive	inactive	inactive	inactive	inactive	inactive	inactive	inactive	inactive	inactive	inactive	inactive	inactive	inactive
Nc1c(Br)cc([N+](=O)[O-])cc1[N+](=O)[O-]	31 µM (active)	inactive	27.6 µM (active)	inactive	inactive	inactive	inactive	inactive		inactive	55.1 µM (active)	inactive		36 µM (active)	inactive	55.1 µM (active)	inactive
CC(C)COP(=O)(OCC(C)C)OCC(C)C	inactive	inactive	inactive	inactive	inactive	inactive	inactive	inactive		inactive	inactive	inactive	inactive	inactive	inactive	inactive	inactive
